For 93 compounds, AC50 and activity, negative = inhibition results are on record in PubChem BioAssay AID1851 (National Center for Advancing Translational Sciences (NCATS), 2009).

Each structure is given as a SMILES string. Several values for one entry are separate records, joined by “and”; a condition that tells them apart may be missing. Equal entries are not always repeated. Out of some 16,000 compounds screened, about 4,000 (25%) were called active. Another 26% or so got no clear call; they are omitted. Calls follow the shape of the dose curve; as a rule, active = well fitted curve in the direction sought with a large enough effect; inconclusive = small, poorly fitted or top-dose-only effect, or effect the other way; inactive = no such curve, though single readings can be large or run the other way. Only a sample is shown. Some compounds were tested as several samples or in several runs, with calls that do not always agree.
% is scaled to controls: 0 for no effect and ±100 for the full control effect.

For the assay, the target named is Cytochrome P450 2C9 (Homo sapiens) (UniProt P11712). Description: Cytochrome panel assay with activity outcomes. Particulars: recombinant CYP, pro-luciferin dealkylation, luminescence, p450-cyp2c9; series mostly up to 57.1 µM.
Cytochrome P450 2C9 (Homo sapiens), sequence (P11712 whole entry, looked up): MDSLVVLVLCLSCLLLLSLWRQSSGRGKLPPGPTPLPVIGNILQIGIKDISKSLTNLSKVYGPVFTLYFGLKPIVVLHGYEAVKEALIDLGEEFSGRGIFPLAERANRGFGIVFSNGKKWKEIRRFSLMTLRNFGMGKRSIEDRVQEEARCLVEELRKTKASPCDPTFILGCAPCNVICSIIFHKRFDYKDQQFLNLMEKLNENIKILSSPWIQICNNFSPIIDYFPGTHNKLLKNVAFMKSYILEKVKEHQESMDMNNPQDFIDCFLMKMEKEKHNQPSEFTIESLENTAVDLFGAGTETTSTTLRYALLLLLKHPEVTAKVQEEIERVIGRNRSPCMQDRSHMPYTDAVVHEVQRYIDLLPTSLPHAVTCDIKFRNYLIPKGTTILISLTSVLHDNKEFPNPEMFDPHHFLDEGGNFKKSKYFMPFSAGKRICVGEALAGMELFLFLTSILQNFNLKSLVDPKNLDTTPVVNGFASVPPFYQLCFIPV
Usually AC50 stands for the concentration at which the activity in the assay is half-maximal. As to `CCC(=O)Nc1ccc(C(=O)NNC(=O)c2cccs2)cc1`, the AC50 result was “inactive”.

As to `Cc1cnc(CNc2nc(-c3ccccc3Cl)nc3ccccc23)cn1`, the activity, negative = inhibition is 7.89% [at 2.29 µM] (inactive).

Take `O=C(NCCOC12CC3CC(CC(C3)C1)C2)c1cccc(Br)c1`: the AC50 is 14.1 µM (active).

In the case of `CC[C@@]12CCCN3CCc4c(n(c5ccccc45)C(=O)C1)[C@H]32`, the AC50 entry was “inactive”.

Regarding `Cc1ccc([C@@H](O)c2cnc(C)n2Cc2ccccc2)cc1`, the activity, negative = inhibition was -18.2% [at 11.4 µM] (inactive).

On to `O=C1c2ccccc2C(=O)C1c1ccccc1`, for which the AC50 result is “inactive”.

As for `COc1cccc(-c2cncnc2NCCN2CCOCC2)c1`, the activity, negative = inhibition was 1.81% [at 2.29 µM] (inactive).

In the case of `O=c1ccn(-c2cccc(C(F)(F)F)c2)nc1-c1ccn(-c2ccccc2F)n1`, the AC50 was 10 µM (active).

`Cn1cccc1C(=O)N1CCC2(CC1)CCN(c1ncccn1)CC2`: the AC50 result is “inactive”.

Consider `O=C(Nc1cccc(Cl)c1)Nn1cnnc1`, for which the activity, negative = inhibition is 8% [at 11.4 µM] (inactive).

Take `COC(=O)c1ccccc1NC(=O)c1cc2nc(C3CC3)cc(C(F)(F)F)n2n1`: the AC50 is 3.55 µM (active).

`CCCCCC(=O)Nc1cccc(-c2nc3ncccc3o2)c1`: the AC50 was 17.8 µM (active).

Turning to `COc1ccc([C@H]2Sc3ccccc3N(CCN(C)C)C(=O)[C@H]2OC(C)=O)cc1`, the AC50 entry is “inactive”.

Consider `Cc1cccc(-n2nnc3cnn(C)c3c2=O)c1`, for which the AC50 result is “inactive”.

Consider `COc1cccc(/C=N/NC(=O)c2nc(-c3ccccc3)cc(-c3ccccc3)n2)c1`, for which the AC50 entry is “inactive”.

`Cc1ccc(C(=O)C(OC(=O)CN2C(=O)c3ccccc3C2=O)c2ccccc2)cc1` (stereo not drawn): the AC50 entry is “inactive”.

`CC(=O)NCCNc1ncncc1-c1ccc(N(C)C)cc1`: the activity, negative = inhibition is -1.01% [at 2.29 µM] (inactive).

With `C=CCn1c(SCC(=O)Nc2ncc(Cc3ccc(Br)cc3)s2)nnc1-c1ccncc1`, the AC50 result is “inactive”.

Consider `Cc1ccc(N=CC2=C(O)CC(c3ccco3)CC2=O)cc1` (stereo not drawn), for which the AC50 was 8.91 µM (active).

For `O=C(C1CCN(S(=O)(=O)N2CCOCC2)CC1)N1CCN(Cc2ccccc2)CC1`, the AC50 result was “inactive”.

`Cc1ccc(CNCC(O)(c2ccc(F)cc2)c2ccc(F)cc2)cc1`: the AC50 was 25.1 µM (active).

For `Cc1onc(C(=O)/C=C/N(C)C)c1C(=O)Nc1nccs1`, the AC50 entry was “inactive”.

For the compound `Cc1cc(-c2ccccc2)nnc1NCCN1CCOCC1`, the AC50 entry is “inactive”.

For the compound `CC(C)(CO)[C@H](O)C(=O)NCCCO`, the activity, negative = inhibition is -1.14% [at 25.6 µM] (inactive).

As for `c1cncc(CNc2nc(-c3ccoc3)nc3ccccc23)c1`, the activity, negative = inhibition was 0.547% [at 2.29 µM] (inactive).

Turning to `O=c1c(-c2ccccc2)nc2cnc(N3CCOCC3)nc2n1C1CC1`, the AC50 was 10 µM (active).

On to `CN(c1ccc(C(=O)NCc2ccccn2)cc1)S(C)(=O)=O`, for which the AC50 entry is “inactive”.

As for `CC(C)(C)c1ccc(COC(=O)CNC(=O)CNC(=O)Cc2ccccc2)cc1`, the AC50 result was “inactive”.

Take `COc1ccccc1NC(=O)C1=C(C)Nc2nc(-c3ccc(N(C)C)cc3)nn2C1c1ccncc1` (stereo not drawn): the AC50 is 8.91 µM (active).

For the compound `CCCC/C=C/C(NC(=O)c1ccccc1)c1ccccc1` (stereo not drawn), the AC50 is 10 µM (active).

For `Cn1c(-c2ccc3c(c2)OCO3)cc(=O)c2ccccc21`, the AC50 entry was “inactive”.

Turning to `COc1ccc(NC(=O)N2CC3(CCN(C(=O)c4csnn4)CC3)C2)cc1`, the AC50 result is “inactive”.

`CC(C)(CO)N1CCN(C(=S)Nc2ccccc2)CC1`: the activity, negative = inhibition is 10.3% [at 11.4 µM] (inactive).

Consider `CSc1nc(C)cc(Nc2ccc(O)c(CN3CCOCC3)c2)n1`, for which the activity, negative = inhibition was -8.69% [at 11.4 µM] (inactive).

`O=C(OCCN1CCCCC1)c1c[nH]c2ccccc12`: the AC50 entry is “inactive and 2 µM (active)”.

For the compound `C#CCSc1nc(Cc2ccc(Cl)cc2)nc2ccccc12`, the AC50 was 2.82 µM (active).

`O=C(O)C1=C/C(=C(/c2ccccc2)c2cc(C(=O)O)c(O)c3ccccc23)c2ccccc2C1=O`: the activity, negative = inhibition was 1.25% [at 11.4 µM] (inactive) and -1.88% [at 11.4 µM] (inactive).

On to `COc1ccccc1CN1CCCC2(CCN(C(=O)c3cnccn3)CC2)C1`, for which the AC50 entry was “inactive”.

On to `c1cn(-c2ccnc(-c3ccc4c(c3)OCO4)n2)cn1`, for which the activity, negative = inhibition is 4.3% [at 2.29 µM] (inactive).

For `CO[C@@H]1COC(=O)[C@H]2CCCN2C(=O)C/C=C\[C@@H](C)[C@H](OC)COC(=O)[C@H]2CCCN2C(=O)C/C=C\[C@H]1C`, the activity, negative = inhibition was -0.816% [at 11.4 µM] (inactive).

Regarding `Cc1cc(OC(=O)c2ccc(Cl)cc2)cc(=O)n1C`, the AC50 was 25.1 µM (active).

Take `CCCCOc1ccc(OC(=O)c2cccnc2)cc1`: the AC50 is 14.1 µM (active).

Consider `CN(C)c1ncc2nc(-c3ccccc3)c(=O)n(CCc3ccccc3)c2n1`, for which the concentration at half-maximal activity (AC50) was 0.631 µM (active).

Take `C[C@@]1(C(NC(=O)Cc2ccc(C(F)(F)F)cc2)c2ccc(-c3ccccc3)cc2)C[C@H]1C1CCCCC1` (stereo partly drawn): the AC50 entry is “inactive”.

For the compound `COc1cccc(-c2noc(-c3cccnc3)n2)c1`, the AC50 was 15.8 µM (active).

For the compound `OC[C@@H]1O[C@@H](n2cnc3c(NC4CCCCC4)ncnc32)[C@@H](O)[C@H]1O`, the AC50 entry was “inactive”.

Turning to `Nc1ncncc1-c1ccc([N+](=O)[O-])cc1`, the AC50 result was “inactive”.

As to `O=c1c2ccc([N+](=O)[O-])c3cccc(c32)c2nc3ccccc3n12`, the AC50 result was “inactive”.

`Cc1ccc2c(c1)N(CC(=O)NC1CCC(C)CC1)C(=O)CO2` (stereo not drawn): the AC50 entry was “inactive”.

In the case of `O=C(CC(=O)N/N=C\c1c(Cl)cccc1Cl)NCc1ccccc1`, the AC50 entry is “inactive”.

Turning to `CCOC(=O)c1sc2nc3c(cc2c1N)COC(C)(CC)C3` (stereo not drawn), the AC50 is 10 µM (active).

For the compound `CCCCn1c(NCc2ccccc2NS(=O)(=O)c2ccc(C)cc2)nc2ccccc21`, the AC50 is 1.58 µM (active).

As to `CC(C)C[C@@H](N)C(=O)Nc1ccc2ccccc2c1`, the activity, negative = inhibition was -7.85% [at 11.4 µM] (inactive).

`Cc1ccc(S(=O)(=O)N2CCN(S(C)(=O)=O)C2)cc1`: the AC50 entry was “inactive”.

`CCOC(=O)CC1C(=O)NCCN1S(=O)(=O)c1ccc(Cl)c(Cl)c1` (stereo not drawn): the AC50 result was “inactive”.

For `Cc1nnc(SCC(=O)NCC2CCCCC2)n(N)c1=O`, the AC50 result is “inactive”.

Regarding `Oc1ccccc1CNn1cnnc1`, the AC50 result is “inactive”.

`O=C(NC(=S)Nc1cccc(Cl)c1N1CCCCC1)c1cccs1`: the AC50 is 3.98 µM (active).

For the compound `COc1cc2ccc(=O)oc2cc1O`, the AC50 result is “inactive”.

For `COc1ccc(C(=O)c2ccccc2)c(O)c1`, the activity, negative = inhibition was -18.2% [at 25.6 µM] (inactive).

In the case of `O=C(O)c1ccccc1NCn1c(=S)sc2ccccc21`, the activity, negative = inhibition was -5.72% [at 11.4 µM] (inactive).

Take `CCc1cc2c(=O)c(-c3nc4ccccc4n3C)c(C)oc2c(CN(CC)CC)c1O`: the AC50 is 14.1 µM (active).

As for `C[C@@H]1CCC[C@H](C)N1NC(=O)c1ccc(Cl)c(S(N)(=O)=O)c1`, the AC50 result was “inactive”.

For the compound `CCOC(=O)/C(C(N)=NCCCO)=C(/O)c1ccccc1`, the AC50 result was “inactive”.

Regarding `CCCC(=O)NCCc1c2n(c3ccc(OC)cc13)Cc1ccccc1-2`, the half-maximal activity concentration (AC50) is 1.26 µM (active).

With `CCOC(=O)CSc1nnc(Cc2cc(=O)[nH]c(=O)[nH]2)n1-c1cccc(OC)c1`, the AC50 entry was “inactive”.

As for `O=C(O)[C@H]1C[C@H](C(=O)O)N1`, the AC50 result was “inactive”.

Turning to `Cc1cccc(NC(=O)CSc2nc(COc3ccccc3)nc3ccccc23)c1C`, the concentration at half-maximal activity (AC50) was 0.631 µM (active).

On to `CN1CCN(CCCBr)CC1`, for which the activity, negative = inhibition was 18% [at 11.4 µM] (inactive).

Take `CCCCOc1ccc(/C=C/C(=O)NCCc2nc3ccccc3[nH]2)cc1`: the AC50 is 6.31 µM (active).

On to `CSc1nc2ccccc2cc1/C=C(\C#N)c1ccccc1`, for which the AC50 is 3.98 µM (active).

As to `O=C(c1cnccn1)N1CCC2(CC1)CCN(c1ncccn1)CC2`, the AC50 result was “inactive”.

Consider `CCC(=O)Nc1ccc(/C(C)=N\NS(=O)(=O)c2ccc(C)cc2)cc1`, for which the AC50 was 2.24 µM (active).

In the case of `COc1ccc(-n2ccnc2SCC(=O)Nc2ccc(OC)cc2OC)cc1`, the AC50 was 4.47 µM (active).

Consider `CC(C)(C)c1ccc(O)c(CN(Cc2c(O)ccc3ccccc23)C2CCCCC2)c1`, for which the activity, negative = inhibition is -19% [at 11.4 µM] (inactive).

Regarding `CC(C)(C)CNC(CO)C12CC3CC(CC(C3)C1)C2` (stereo not drawn), the AC50 result is “inactive”.

Take `Cc1ccc2nc(SCC(=O)c3ccc4c(c3)OCO4)[nH]c2c1`: the AC50 was 5.01 µM (active).

As to `CCOC(=O)Cc1csc(NC(=O)CCCCCN2C(=O)c3ccccc3C2=O)n1`, the AC50 was 1.26 µM (active).

For the compound `CCNc1ncc2nc(-c3ccc(F)cc3)c(=O)n(CCC#N)c2n1`, the AC50 result was “inactive”.

Turning to `CC(C)OC(=O)C1=C2SCC(=O)N2C(N)=C(C#N)C1`, the AC50 is 8.91 µM (active).

`COc1ccccc1-c1cc(Nc2ccn[nH]2)ncn1`: the activity, negative = inhibition is -3.07% [at 2.29 µM] (inactive).

With `CCN1CCC[C@H]1CNC(=O)c1c(OC)ccc(Br)c1OC`, the AC50 entry was “inactive”.

In the case of `O=C(Cc1csc(Nc2nc(=S)[nH]c3ccccc23)n1)NCc1cccc(Cl)c1`, the AC50 is 0.0631 µM (active).

For the compound `CC(=O)n1nc(-c2ccco2)nc1N`, the AC50 result is “inactive”.

On to `CNc1ncnc2ccc(-c3cccc(OC)c3)cc12`, for which the AC50 was 0.501 µM (active).

With `CN1CCN(c2ncc3ncc(=O)n(CCC#N)c3n2)CC1`, the AC50 entry was “inactive”.

Turning to `c1ccc2c(c1)C(=Nc1ccc(N=C3c4ccccc4-c4ccccc43)cc1)c1ccccc1-2`, the activity, negative = inhibition is -2.68% [at 11.4 µM] (inactive).

Regarding `NC1(C(=O)O)CC(C(=O)O)C1` (stereo not drawn), the AC50 entry was “inactive”.

As to `COc1ccc2[nH]cc(CCNc3ncncc3-c3cccc(NS(C)(=O)=O)c3)c2c1`, the AC50 was 0.398 µM (active).

`c1csc(CNc2ccnc(-c3ccoc3)n2)c1`: the activity, negative = inhibition was -25.1% [at 2.29 µM] (inactive).

Turning to `Cc1ccc(N(C(=O)C(F)(F)F)C(C(=O)NC2CCCCC2)c2cccs2)cc1C` (stereo not drawn), the AC50 result was “inactive”.

Regarding `CC(C)(C)NS(=O)(=O)c1ccc(NS(=O)(=O)c2ccc(F)cc2)cc1`, the AC50 is 0.2 µM (active).

As to `O=C1c2ccccc2S(=O)(=O)N1CCCCN1CCN(c2ncccn2)CC1`, the AC50 entry is “inactive”.
